In PubChem BioAssay (NCI):
The panel holds about 83,000 compounds, 20% with a hit somewhere; the sample as a whole holds those more often.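 Testing used 96-well plates and a 48-hour single-concentration exposure. Example: -40 means 40% of the starting cells died.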 Unmarked numbers belong to inactive results. The source made the active and inactive calls. How the source made its calls: active means growth percent below 10; inactive means the rest.

Key:
Assay in all cases: NCI-60 one-dose screen, 48 h (100 = growth as untreated, 0 = no growth, -100 = all killed)
Settings in all cases: 10 µM unless noted
DU-145 prostate = tested on: DU-145 prostate
K-562 leukemia = tested on: K-562 leukemia
MALME-3M melanoma = tested on: MALME-3M melanoma
MDA-MB-231 breast = tested on: MDA-MB-231 breast
RXF 393 renal = tested on: RXF 393 renal
SF-268 CNS = tested on: SF-268 CNS
SF-295 CNS = tested on: SF-295 CNS
SF-539 CNS = tested on: SF-539 CNS
UACC-257 melanoma = tested on: UACC-257 melanoma
M14 melanoma = tested on: M14 melanoma
HCT-15 colon = tested on: HCT-15 colon
HT29 colon = tested on: HT29 colon
SNB-75 CNS = tested on: SNB-75 CNS
SNB-19 CNS = tested on: SNB-19 CNS
U251 CNS = tested on: U251 CNS
PC-3 prostate = tested on: PC-3 prostate
SK-MEL-5 melanoma = tested on: SK-MEL-5 melanoma
UACC-62 melanoma = tested on: UACC-62 melanoma
LOX IMVI melanoma = tested on: LOX IMVI melanoma
SK-MEL-28 melanoma = tested on: SK-MEL-28 melanoma

Compound | growth (DU-145 prostate) | growth (K-562 leukemia) | growth (MALME-3M melanoma) | growth (MDA-MB-231 breast) | growth (RXF 393 renal) | growth (SF-268 CNS) | growth (SF-295 CNS) | growth (SF-539 CNS) | growth (UACC-257 melanoma) | growth (M14 melanoma) | growth (HCT-15 colon) | growth (HT29 colon) | growth (SNB-75 CNS) | growth (SNB-19 CNS) | growth (U251 CNS) | growth (PC-3 prostate) | growth (SK-MEL-5 melanoma) | growth (UACC-62 melanoma) | growth (LOX IMVI melanoma) | growth (SK-MEL-28 melanoma)
CC1(C)N=C(N)N=C(N)N1c1ccc(OCCCNC(=O)Nc2ccc(S(=O)(=O)F)cc2)c(Cl)c1 | 32.4% | 25.2% | 55.2% | 65.1% | 49.4% | 32.3% | 21.7% | 16.5% | 26.4% | 35.3% | 41.5% | 8% (active) | 57.6% | 28.6% | 24.5% | 12.7% | 29% | 23.7% | 16.2% | 54.2%
CCOP1(=O)CC(C)=C(Cl)C(P(=O)(OCC)OCC)C1 (stereo not given) | 109% | 110% | 118% | 87.6% | 74.5% | 107% | 103% | 113% | 76.9% | 74.3% | 101% | 96.2% | 78.7% | 89.9% | 101% | 92.6% | 101% | 92.3% | 92.6% | 87.3%
CC1CN1CCCCN1CC1C (stereo not given) | 105% | 83.6% | 103% | 125% | 115% | 98.6% | 101% | 103% | 83.9% | 107% | 103% | 87% | 81.1% | 109% | 104% | 95% | 107% | 113% | 101% | 100%
COC(=O)[C@H](Cc1ccccc1)NC(=O)c1csc([C@@H](C[C@H](C(C)C)N(C)C(=O)[C@@H](NC(=O)[C@H]2CCCCN2C)C2CC2)OC(C)=O)n1 | 6.13% (active) | 3.82% (active) | 67.8% | -1.7% (active) | 75.8% | 19.2% | 3.79% (active) | -14.4% (active) | 54.2% | -5.77% (active) | 13.1% | 5.33% (active) | 34.3% | 69.6% | -5.23% (active) | 11.3% | -1.17% (active) | 36.3% | 14.7% | 44.7%
CN1C(=O)C(=Cc2cn(Cc3ccccc3)c3ccccc23)C(=O)N(C)C1=O | 103% | 51.1% | 91.3% | 75.5% | 56.9% | 95.4% | 34.7% | 86.2% | 27.9% | 92.6% | 93% | 89.5% | 60.1% | 90% | 82.8% | 84.8% | 63.4% | 34% | 82.6% | 99.3%
Fc1c[c-]c(-c2ccccn2)c(F)c1.[CH3-].[Pt+2].c1ccc([PH+](c2ccccc2)c2ccccn2)cc1 | 15.9% | 4.86% (active) | -75.5% (active) | -70.6% (active) | -64.8% (active) | 22.8% | 5.67% (active) | -46.7% (active) | 0.865% (active) | -30.4% (active) | -36.7% (active) | -13% (active) | -5.13% (active) | 26% | 6.42% (active) | 15.4% | -75.3% (active) | -30.5% (active) | -95.3% (active) | -21.9% (active)
CC[C@H](C)[C@H](NC(=O)c1nccn1C)C(=O)N(C)[C@H](C[C@@H](OC(C)=O)c1nc(C(=O)N[C@@H](Cc2ccccc2)C[C@H](C)C(=O)OC)cs1)C(C)C | 4.69% (active) | 6.34% (active) | 71.6% | -5.75% (active) | -0.416% (active) | 25.6% | 4.7% (active) | -31.7% (active) | 54.2% | 3.12% (active) | 10.5% | -6.75% (active) | 15.8% | 37.3% | 9.94% (active) | 25.2% | -0.799% (active) | 55.7% | 17.6% | 51.2%
COC(=O)[C@@H](C)C[C@H](Cc1ccccc1)NC(=O)c1cccc([C@@H](C[C@H](C(C)C)N(C)C(=O)[C@@H](NC(=O)[C@H]2CCCCN2C)C(C)C)OC(C)=O)n1 | 10.5% | 7.86% (active) | 77.9% | -4.66% (active) | 46.1% | 30.8% | 6.28% (active) | 2.03% (active) | 49.7% | -10.9% (active) | 10.6% | 6.05% (active) | 26.5% | 18.5% | 14.6% | 28.7% | -50.6% (active) | 29.1% | 13.6% | 67.2%
C[C@]12CC[C@H]3[C@@H](CC4SC(N)=NC45C/C(=N/NC(N)=O)CC[C@]35C)[C@@H]1CCC2=O (stereo not given in full) | 31.1% | -38.5% (active) | 3.07% (active) | 35.2% | 7.08% (active) | -6.41% (active) | 45.7% | 87.2% | 105% | -51.1% (active) | -47.8% (active) | 13.2% | 99% | -9.98% (active) | -69.9% (active) | 57.3% | 20.6% | 38.9% | -67.6% (active) | 13%
CO[C@H]1CC[C@@]2(C)C(=CC[C@@H]3[C@@H]2CC[C@]2(C)C(=O)C(=O)C[C@@H]32)C1 | 116% | 101% | 111% | 103% | 26.3% | 103% | 110% | 104% | 120% | 102% | 103% | 106% | 103% | 94.8% | 104% | 84.2% | 99% | 92.5% | 92.5% | 117%
CN[C@]1(c2ccccc2Cl)CCCC[C@H]1NCCCN1CCN(C)CC1 | 108% | 90.3% | 104% | 94.2% | 97.4% | 94.1% | 102% | 94.8% | 102% | 98.9% | 99% | 96% | 82% | 102% | 103% | 91.5% | 97.7% | 104% | 96.4% | 112%
COC(=O)CCc1c[nH]c2ccc(N(CCCl)CCCl)cc12 | 33.3% | 70.7% | 71% | 121% | 46.8% | 40.6% | 32.9% | 23.2% | 85.9% | 45.4% | 64.9% | 59.3% | 49% | 54% | 40.1% | 65.3% | 52% | 49.3% | 29.7% | 91.1%
C=CC[n+]1ccc(-c2cc[n+](CC=C)cc2)cc1 | 107% | 99.4% | 34.1% | 120% | 99.8% | 102% | 101% | 101% | 96.9% | 109% | 96.4% | 29.1% | 92.5% | 111% | 89.4% | 90.9% | 71.4% | 110% | 101% | 102%
CC1=C(CCCOC(=O)CN)C2=C(C)C3(CC3)[C@@](C)(O)C(=O)C2=C1 | 17% | 90.2% | 114% | 95.2% | -16.4% (active) | 48.7% | 86.8% | 94% | 86% | 73.8% | 77.6% | 69.9% | 97% | 91.2% | 82.3% | 69.4% | 92.2% | 90.8% | 88.6% | 115%
Nc1c(F)cc(-c2nc3cc(F)ccc3[se]2)cc1Br | 98.8% | 98.5% | 87% | 17.8% | 74.8% | 98.6% | 74.5% | 87.6% | 85.4% | 88% | 18.5% | 5.05% (active) | 73.4% | 94.5% | 87.5% | 66.4% | 50% | 47.5% | 90.1% | 106%
